The source of these data is PubChem BioAssay AID1347056 (Sanford-Burnham Center for Chemical Genomics, 2019).

Screen size: about 360,000 compounds; about 3,600 (1%) were called active. The sample as a whole holds a higher share of actives than the screen did. Unmarked numbers belong to inactive results.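 How the source made its calls: active means compounds whose plate-normalised and pattern-corrected inhibition of the luciferase reporter signal at the single screening dose is 50% or more; inactive means the rest.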

A short description of this experiment: TROY pathway blockers in reporter cells – Q293 LMP1-TROYcd cells, NF-kB luciferase, uHTS, primary screen (AID 1347056). To be noted: 4 h, at 10 µM, stronger effect = higher value.
On to `COC(=O)[C@]1(C)N[C@H](CN(C)C(=O)c2ccc(C(C)(C)C)cc2)[C@@H]2C(=O)N(C)C(=O)[C@@H]21`, for which the inhibition (usually the change of the read-out against control, counted positive when it falls) is -13.4%.

In the case of `COC(=O)C1=C(C)N=C2SC(C)C(=O)N2C1/C=C/c1ccccc1` (configuration not stated), the inhibition was 0.14%.

With `O=C(NCCN1CCOCC1)/C(=C/c1ccc(F)cc1)NC(=O)c1ccccc1`, the inhibition is -11.7%.

Turning to `COc1ccc(S(=O)(=O)N(C)C[C@H]2Oc3ccc(NS(=O)(=O)c4cccs4)cc3CC(=O)N([C@H](C)CO)C[C@H]2C)cc1`, the inhibition is -24.6%.

Take `CC(=O)c1ccc(NC(=O)C(C)N(C)CC(=O)Nc2ccccc2Cl)cc1` (configuration not stated): the inhibition was 7.44%.

Consider `O=C(CN(c1cc(C(F)(F)F)ccc1Cl)S(=O)(=O)c1ccccc1)NCc1cccnc1`, for which the inhibition was 0.66%.

For the compound `COc1cc2c(cc1OC)C(C)N(S(=O)(=O)c1cnc(Cl)c(Cl)c1)CC2` (configuration not stated), the inhibition is 62.8% (active).

As to `COc1ccccc1C(=O)NC(=S)NC12CC3CC(CC(C3)C1)C2`, the inhibition was 14.8%.

In the case of `Cc1ccc(OCCCC(=O)Nc2ccc(N3CCOCC3)cc2)cc1`, the inhibition is 6.99%.

In the case of `COc1ccc2c(c1)c(=Cc1ccc(N(C)C)cc1)c1cc(-c3ccccc3)[n+](C)n12`, the inhibition is 69.4% (active).

Take `O=C(Nc1ccc(-n2ccnc2P(=O)(O)c2ccccc2)cc1)c1ccccc1Br`: the inhibition was -20.5%.

Turning to `CCO[C@@H]1OC(C(=O)N2CCOCC2)=C[C@H](C)[C@H]1CCCO`, the inhibition was -7.92%.

For `COc1ccc(N2CCN(CCCNC(=O)C3CCN(S(=O)(=O)N4CCOCC4)CC3)CC2)cc1`, the inhibition is 91.5% (active).

For `COc1ccccc1/C=C/CN1CCC(CO)(Cc2ccccc2)CC1`, the inhibition was -1.26%.

In the case of `Cc1ccccc1NC(=O)C1CCCN(C(=O)NCc2ccccc2)C1` (configuration not stated), the inhibition was -8.74%.

As to `C=C(C)CNC(=O)c1ccc(OC2CCN(C(=O)COC)CC2)cc1`, the inhibition is -21.5%.

On to `O=C(/C=C/Sc1ncn[nH]1)c1ccc(Cl)cc1`, for which the inhibition is 66% (active).

Consider `Cc1ccc(C(=O)O/N=C(\N)c2ccccn2)cc1Cl`, for which the inhibition was 72.9% (active).

On to `COc1ccc(CCC(=O)OCC(=O)Nc2ccc(C)c(S(=O)(=O)N(C)C)c2)cc1`, for which the inhibition is 12.9%.

`CCOC(=O)/C(C#N)=C\c1c(C)cc(C)c(COC(C)=O)c1C`: the inhibition is -28.3%.

Regarding `O=C(Cn1cnc2ccccc2c1=O)Nc1cccc(S(=O)(=O)N2CCCCC2)c1`, the inhibition is 6.2%.

Take `COc1cc([C@H](Cc2ccccc2)NC(C)=O)oc(=O)c1`: the inhibition is -27%.

Turning to `Cc1ccc(S(=O)(=O)N(CC(O)CN2C(=O)NC(C)(C)C2=O)c2cccc([N+](=O)[O-])c2)cc1` (configuration not stated), the inhibition is 4.48%.

For `COc1ccc(-c2oc(/N=C/N3CCCC3)c(C#N)c2-c2ccc(OC)cc2)cc1`, the inhibition was -5.76%.

For the compound `CCN(C(=O)CSc1nnnn1-c1ccccc1OC)C1CCS(=O)(=O)C1` (configuration not stated), the inhibition is -12.8%.

Turning to `NC(=O)[C@H]1CC2(CC(c3cccc(NC(=O)[C@H]4CCC(=O)N4)c3)=NO2)CN1C(=O)c1ccccc1C(=O)c1ccccc1` (some centres not stated), the inhibition is -0.31%.

On to `Cc1cccc(/C(N)=N/OC(=O)c2ccccc2Cl)c1`, for which the inhibition is 3.79%.

With `CCCCN1C(=O)C(=O)N(CC(=O)Nc2cccc(C(C)=O)c2)C1=O`, the inhibition is -16.1%.

Take `Cc1ccc(S(=O)(=O)N(C)C)cc1NC(=O)C(C)OC(=O)c1ccc2ccccc2n1` (configuration not stated): the inhibition is -2.57%.

As for `COc1cc2c(cc1OC)CN(C(=O)c1cc(S(=O)(=O)N3CCCCC3)ccc1Cl)CC2`, the inhibition is -16.5%.

For `N#CC(Cc1cc2ccccc2n1S(=O)(=O)c1ccccc1)OCc1ccccc1` (configuration not stated), the inhibition is -2.35%.

On to `COC(=O)c1sc(C(F)(F)F)c(-c2ccccc2)c1S(=O)(=O)N(C)C`, for which the inhibition was -5.2%.

`Cc1cccc(NC(=O)CSc2nc3[nH]ncc3c(=O)[nH]2)c1`: the inhibition was 80.2% (active).

Turning to `O=C(Nc1nnc(C2CC2)s1)C1=NN(C2CCS(=O)(=O)C2)C(=O)CC1` (configuration not stated), the inhibition is -9.87%.

`O=C(CSc1ncnc2scc(-c3ccccc3)c12)NCc1ccc2c(c1)OCO2`: the inhibition was 22.3%.

Turning to `O=C1C=CC(=O)N1c1ccc(N2CCCCC2)cc1`, the inhibition was -3%.

As for `C[C@@H]1CC[C@]2(O[C@@H](CCO)C[C@H](O)[C@H]2O)O1`, the inhibition is 0.26%.

Consider `CCN1CCN(CCNC(=O)c2ccc3c(c2)NC(=O)/C(=C\c2cccc(Cl)c2)S3)CC1`, for which the inhibition was 2.74%.

`COc1ccc(CCNC(=O)c2ccccc2-c2ccccc2C(=O)O)cc1OC`: the inhibition is -8%.

For the compound `CC(C)c1cc(C(=O)O)on1`, the inhibition was -0.05%.

For the compound `CC1(Cc2ccccc2C#N)C(=O)Nc2ccc(-c3ccc4[nH]ccc4c3)cc21` (configuration not stated), the inhibition was 24.8%.

As for `O=C1c2ccccc2C(=O)N1CCC#Cc1ccc2cc(C3(O)CCCCC3)oc(=O)c2c1`, the inhibition was 64.8% (active).

For `CN(C)C(=O)c1ccc2c(c1)C1C3CCC(C3)C1C(c1ccccc1)N2` (configuration not stated), the inhibition is -1.11%.

Turning to `CCN1CCN(CCNC(=O)c2ccc(/C=C3/Sc4ccccc4N(Cc4cccc(C)c4)C3=O)cc2)CC1`, the inhibition is 50.6% (active).

Turning to `N#CC(C(=O)c1ccc(S(=O)(=O)N2CCCCCC2)cc1)c1nc2ccccc2[nH]1` (configuration not stated), the inhibition was 51.6% (active).

Consider `COc1ccc(OC)c(Nc2nc3ccccc3n3cnnc23)c1`, for which the inhibition was -14.2%.

On to `O=C(COC(=O)C1CC2CCCC(C1)C2=O)NC(=O)c1ccccc1` (configuration not stated), for which the inhibition is 4.06%.

For the compound `CCNc1nc(NC(C)C)nc(N2CC(=O)N(CC(=O)OCC)C2=N)n1`, the inhibition is 19.4%.

On to `CC1CCCCC1NC(=O)Cn1cnc2c1c(=O)n(C)c(=O)n2C` (configuration not stated), for which the inhibition is -7%.

On to `O=C(NC(=S)Nc1ccccc1C(=O)O)c1ccc(-c2ccc(Br)cc2)o1`, for which the inhibition was 79.8% (active).

`C=CCN1CCN(C(=O)CCCc2ccccc2)CC1`: the inhibition is 73.6% (active).

Turning to `CCC(C)NC(=O)CN(C1CCCCC1)S(C)(=O)=O` (configuration not stated), the inhibition is -2.32%.

As to `O=C(Nc1ccc(N2CCOCC2)nc1)c1c(F)cccc1F`, the inhibition was -14.2%.

`O=C(O)c1cc(S(=O)(=O)N(Cc2ccccc2)c2cccc(C(F)(F)F)c2)ccc1Cl`: the inhibition was 3%.

Consider `COc1ccc(C(C)=O)cc1CN1C(=O)NC2(CCCCC2C)C1=O` (configuration not stated), for which the inhibition is 19%.

For the compound `O=C(CCc1nc(-c2ccccc2)no1)Nc1cccc(C(=O)NC2CC2)c1`, the inhibition is 18.6%.

Regarding `COC(=O)CNC(=O)c1ccc(OC2CCN(C(=O)C3CC3)CC2)cc1`, the inhibition was 2.78%.
